# GIRK2 activator = GIRK2 channel activators by thallium flux; HEK293 GIRK2/NPY4 cells, thallium flux fluorescence; P48051; activation (% efficacy), % for hits at 37.5 µM; 34,000 tested, under 10 active;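 active = primary screen hit, no activity in plain HEK293 cells, and in GIRK2-only cells above 5% efficacy rising with concentration; inactive = the rest, including fluorescent compounds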;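 note: efficacy is normalized control-subtracted fluorescence 15 s after thallium addition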
# AMPAR-TARP mod = modulates AMPAR-stargazin complexes | HEK293 GluA2+stargazin, membrane potential dye (FDSS), glutamate EC50; hits were called plate by plate, in both directions | 3.5% of 40,000 active | AID 1259245 | calls only at 30 µM | O88602+P19491;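 active = any of four per-well response measures lying three or more SD from its plate-wide compound average, in either direction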
# Active calls of the source: *; i = inactive; x = no result given; + = active, no number. The full list was thinned out, with hits kept by preference.
SMILES,GIRK2 activator,AMPAR-TARP mod
Cc1cccc(NC(=O)C(=O)NCC2(O)CCOCC2)c1,i,x
COCCN1CCC(CNC(=O)C2CCN(S(C)(=O)=O)CC2)CC1,i,x
COc1cccc(N2CCCn3c2nc2c3c(=O)n(Cc3ccc(C)cc3)c(=O)n2C)c1,x,i
COc1ccc(S(=O)(=O)CCCC(=O)Nc2nc(-c3cccc([N+](=O)[O-])c3)cs2)cc1,i,i
Cc1ccc(S(=O)(=O)N2CCC(C(N)=S)CC2)cc1,x,i
CC(O)(CNC(=O)C(=O)Nc1cccc(N2CCCCC2=O)c1)c1ccccc1 (stereo unspecified),i,x
COc1ccc(-c2ccc(N3CCC(C(=O)NC4CC4)CC3)nn2)cc1,i,+
O=C(C1c2ccccc2Oc2ccccc21)N1CCN(c2ccc(-c3ccncc3)nn2)CC1,i,+
COc1ccccc1-c1c(C)nn2c(N3CCN(Cc4ccccc4)CC3)cc(C)nc12,i,i
Cc1ccccc1-c1ccc(N2CCN(C(=O)Cc3cccs3)CC2)nn1,i,i
O=C(C1CCCC1)N1CCc2ccc(NS(=O)(=O)Cc3ccccc3)cc21,i,+
CC(c1ccccc1)n1c(C2CC(=O)N(C(C)(C)C)C2)nc2ccccc21 (stereo unspecified),x,+
Cc1c(C)n2c3c(=O)n(C)c(=O)n(C)c3nc2n1CC(O)CO (stereo unspecified),i,+
CCNc1nc2c(c(=O)n(C)c(=O)n2C)n1CCCOc1ccccc1,i,i
O=C1CC(c2nc3ccccc3n2Cc2ccc(F)cc2)CN1Cc1ccc(F)cc1 (stereo unspecified),x,i
Cc1ccc(Nc2cc(C)nc(N3CCN(C(=O)c4ccc5c(c4)OCO5)CC3)n2)cc1,x,i
N#C/C(=C\c1ccccc1)c1nc2ccccc2s1,x,i
Cc1cc2c(cc1C)NC(CC(=O)NCC(C)C)C(=O)N2 (stereo unspecified),x,i
CCC(=O)Nc1ccc(SCC(=O)Nc2ccc(OC)c(OC)c2)nn1,i,x
COc1ccc(CN(CC(=O)Nc2ccc(C(N)=O)cc2)S(=O)(=O)c2cccnc2)cc1,i,i
Cc1ccc(CNC(=O)Cn2cnc(C(C)C)cc2=O)cc1,i,+
O=C(NCCOc1ccc2nnc(-c3ccccc3)n2n1)Nc1ccccc1,i,i
Cc1nc(NCC2CCCO2)nc(NC2CCCCC2)c1[N+](=O)[O-] (stereo unspecified),i,+
CCOc1cc(/C=C2\SC(=S)N(c3ccccc3Br)C2=O)ccc1O,x,i
Cc1ccccc1Cn1cc(C(=O)Nc2c(C)cccc2C)ccc1=O,i,+
SMILES,GIRK2 activator,AMPAR-TARP mod
O=C(Cc1ccc(NS(=O)(=O)c2cccs2)cc1)NCc1cccs1,i,i
COc1cccc(CNC(=O)C(=O)NCC(O)c2ccc(C(F)(F)F)cc2)c1 (stereo unspecified),x,i
COc1ccc(F)cc1S(=O)(=O)Nc1cccc(-c2ccc(=O)n(C)n2)c1,i,+
CN1C2=C(C(=O)CC(C)(C)C2)C(c2cc(Br)ccc2O)C2=C1CC(C)(C)CC2=O,x,+
CCC(C(=O)N1CCN(c2ncnc3c2nnn3-c2cccc(OC)c2)CC1)c1ccccc1 (stereo unspecified),x,i
CC(=O)OCCCCn1c(COc2ccccc2)nc2ccccc21,i,+
CN(Cc1ccco1)S(=O)(=O)c1ccc(C(=O)Nc2nc3ccc([N+](=O)[O-])cc3s2)cc1,x,i
O=C(CCCS(=O)(=O)c1ccccc1)Nc1nc(-c2ccc(Br)s2)cs1,i,+
COCCn1c(C(=O)Nc2ccccc2)cc2c(=O)n(C)c(=O)n(C)c21,i,i
O=C(Nc1sc2c(c1C(=O)O)CCC2)c1cccc(Cl)c1,x,+
COC(=O)c1ccc(CSc2nnc(Cc3c(C)[nH]c(=O)[nH]c3=O)o2)cc1,i,i
COc1ccc(NC(=O)/C(C#N)=C/N2CCN(c3cccc(C)c3C)CC2)cc1,i,i
COc1cccc2sc(N(CCN(C)C)C(=O)c3cc(C)nn3C)nc12,i,+
Cc1n[nH]c(C)c1S(=O)(=O)N1CCN(c2ccc(-c3ccccn3)nn2)CC1,i,+
Cn1nnc2c(N3CCN(C(=O)c4ccc(C(C)(C)C)cc4)CC3)ncnc21,i,i
CC1CN(CC(O)COC2CCCC2C)CC(C)O1 (stereo unspecified),x,i
Cc1cccc(Nc2ccc(N3CCN(C(=O)c4c(F)cccc4F)CC3)nn2)n1,i,x
COc1ccc(S(=O)(=O)N2CCN=C2SCc2ccccc2F)cc1,x,+
Cc1n[nH]c(C)c1S(=O)(=O)Nc1ccc(CC(=O)NCC(F)(F)F)cc1,i,i
CCOc1ccc(-c2ccc(=O)n(CCCC(=O)NCc3ccc(C)cc3)n2)cc1,i,x
COc1ccccc1NC(=O)CSc1nnnn1-c1ccc(C(C)C)cc1,i,i
Cc1ccccc1N1C(=O)CC(c2cn(Cc3ccccc3)c3ccccc23)C1=O (stereo unspecified),x,+
COc1ccc(NC(=O)CCc2csc(NS(=O)(=O)c3ccccc3)n2)cc1OC,i,i
Cc1cc(C)c2c(n1)nn1c(NCCc3ccccc3)cc(C)nc21,i,i

# Assay outcomes (PubChem)
